Molecules are shown by their SMILES. “And” between values parts separate entries of the source, which are not always exact repeats. Equal values may be shown once. Records with an inconclusive call do not appear. The source made the active and inactive calls. The calls were made as follows: active = hit-call score of the fitted dose curve at least 0.9, where 1 is the maximum; inconclusive = response in the unintended direction; inactive = score below 0.9.

Chain of human Phosphatase and Tensin Homolog (PTEN), PTEN (gene 5728) (P60484 whole entry, looked up): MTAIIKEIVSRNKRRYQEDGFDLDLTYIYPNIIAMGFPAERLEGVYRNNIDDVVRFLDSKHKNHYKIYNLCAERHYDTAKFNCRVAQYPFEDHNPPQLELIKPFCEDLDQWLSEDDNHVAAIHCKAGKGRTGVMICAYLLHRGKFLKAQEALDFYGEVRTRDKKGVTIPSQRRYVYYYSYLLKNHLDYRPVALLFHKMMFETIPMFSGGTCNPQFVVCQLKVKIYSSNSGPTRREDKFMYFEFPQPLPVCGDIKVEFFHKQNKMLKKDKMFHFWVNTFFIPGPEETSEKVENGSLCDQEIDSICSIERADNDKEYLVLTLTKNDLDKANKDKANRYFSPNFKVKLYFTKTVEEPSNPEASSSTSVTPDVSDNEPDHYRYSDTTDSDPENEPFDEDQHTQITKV

The experiment concerns the target human Phosphatase and Tensin Homolog (PTEN), PTEN (gene 5728) (UniProt P60484). As to the kind of experiment: NVS_ENZ_hPTEN: NovaScreen (NVS) Enzymatic Assay for human Phosphatase and Tensin Homolog (PTEN) (AID 2283203). The protocol:
NVS_ENZ_hPTEN is a biochemical, single-readout assay that uses extracted gene-proteins in a cell-free assay. Measurements were taken 1 hour after chemical dosing in a 384-well plate.NVS_ENZ_hPTEN is one of one assay component(s) measured or calculated from the NVS_ENZ_hPTEN assay. It is designed to make measurements of enzyme activity, a form of enzyme reporter, as detected with fluorescence intensity signals by Fluorescence and electrophoretic mobility shift technology.Data from the assay component NVS_ENZ_hPTEN was analyzed into 1 assay endpoint. This assay endpoint, NVS_ENZ_hPTEN, was analyzed in the positive analysis fitting direction relative to DMSO as the negative control and baseline of activity. Using a type of enzyme reporter, loss-of-signal activity can be used to understand changes in the enzymatic activity as they relate to the gene PTEN. Furthermore, this assay endpoint can be referred to as a primary readout, because this assay has produced multiple assay endpoints where this one serves a enzymatic activity function. To generalize the intended target to other relatable targets, this assay endpoint is annotated to the phosphatase intended target family, where the subfamily is dual-specific phosphatase.
Binding assays used specific radioligands (tritiated, iodinated) with non-radioactive competitive displacement ligands in agonist or antagonist protocols (as indicated) and various reference compounds and inhibitors to titrate specific binding to receptors and transporters. Most enzyme assays (CYPs, kinases, phosphatases, proteases, HDACs) used recombinant protein and specific substrates (fluorescence mostly, some colorimetric and radioactive) and inhibitors, followed by a biochemical separation of substrate and product. All assays for the biochemical HTS were initially run in duplicate at a single concentration (10 uM for CYP450 assays and 25 uM for all others). […] Each assay was run with positive and negative controls, and concurrent controls on every plate. The follow-up (secondary) screen tested active chemical-pairs in concentration series, as well as a few additional assays not tested in the primary screen, some selected negative inactives, and several cases re-run in the concentration series for confirmatory purposes.
In the case of `O=C(O)c1[nH]n(-c2ccc(S(=O)(=O)O)cc2)c(=O)c1N=Nc1ccc(S(=O)(=O)O)cc1`, the molecule was called inactive.

`CCc1cccc(C)c1N(C(=O)CS(=O)(=O)O)C(C)COC` (stereo not given): the molecule was called inactive. `Nc1ccc(S(=O)(=O)Nc2nccs2)cc1`: the molecule was called inactive.

Turning to `O=C=Nc1cccc2c(N=C=O)cccc12`, the call was inactive. On to `Cc1ccc2ncccc2c1`, for which the outcome was inactive.

For `CN(CCOc1ccc(CC2SC(=O)NC2=O)cc1)c1ccccn1` (stereo not given), the molecule was classed as inactive.

As to `CC(C)c1cccc(C(C)C)c1N1C(=O)c2ccc(O)cc2C1=O`, the molecule was called inactive. In the case of `CC[C@H](C)C(=O)O[C@H]1C[C@@H](C)C=C2C=C[C@H](C)[C@H](CC[C@@H]3C[C@@H](O)CC(=O)O3)[C@H]21`, the result was inactive.

`CCCCCCCCCCc1ccccc1`: the result was inactive.

Turning to `FC(F)(F)C(F)(F)C(F)(F)C(F)(F)C(F)(F)C(F)(F)CCI`, the molecule was classed as inactive.

Consider `CCCC(C)C=O` (stereo not given), for which the outcome was inactive. For `COCCO`, the call was inactive. On to `O=C(OCCCCCOC(=O)c1ccccc1)c1ccccc1`, for which the outcome was inactive.

On to `CCC(C)C(=O)OC` (stereo not given), for which the molecule was classed as inactive.

In the case of `CC(C)c1ccccc1N`, the half-maximal activity concentration (AC50) is 12.4 µM (active). On to `CC/C=C\C#N`, for which the molecule was called inactive.

`C1CCC(SSC2CCCCC2)CC1`: the outcome was inactive. Regarding `Cc1nc(-c2ccccn2)ncc1C(=O)Nn1cc(C)c2cc(F)ccc21`, the call was inactive. On to `CCCCOCC`, for which the half-maximal activity concentration (AC50) was 37 µM (active). Regarding `CO[Si](OC)(c1ccccc1)c1ccccc1`, the call was inactive.

Consider `O=C(Oc1ccccc1)c1cccc(C(=O)Oc2ccccc2)c1`, for which the result was inactive. With `CN(C[C@@H](CC[N+]12CCC(C3CCCCC3)(CC1)CC2)c1ccc(Cl)c(Cl)c1)C(=O)c1cc(C(F)(F)F)cc(C(F)(F)F)c1`, the concentration at half-maximal activity (AC50) is 16.2 µM (active).

Consider `CN(C)C(=S)SC(=S)N(C)C`, for which the concentration at half-maximal activity (AC50) is 18.9 µM (active). In the case of `Clc1cc(Cl)c(-c2c(Cl)c(Cl)cc(Cl)c2Cl)cc1Cl`, the AC50 is 12.5 µM (active). As for `CCc1cccc(CC)c1`, the molecule was called inactive. Take `C=CC(=O)OCC(Br)CBr` (stereo not given): the call was inactive. As to `CCCCC/C=C/C=C/C=O`, the half-maximal activity concentration (AC50) is 25 µM (active).

Turning to `SCc1ccco1`, the AC50 is 25 µM (active). `CCc1c(C(=O)NN2CCCCC2)nn(-c2ccc(Cl)cc2Cl)c1-c1ccc(Br)cc1`: the result was inactive. Take `CC(C)CCOCCC(C)C`: the molecule was called inactive. As to `OCCC(O)CO` (stereo not given), the AC50 is 14.7 µM (active). As for `CC1(C)[C@H](C(=O)OCc2cccc(Oc3ccccc3)c2)[C@@H]1C=C(Cl)Cl`, the AC50 is 15.7 µM (active). In the case of `C=C(C)CCO`, the molecule was called inactive. For `O=C(O)C[C@H](O)C[C@H](O)/C=C/c1c(C2CC2)nc2ccccc2c1-c1ccc(F)cc1`, the half-maximal activity concentration (AC50) is 0.161 µM (active). Still for that read-out and setting: the value for `S=C(S)NCCNC(=S)S.[Mn+2].[S-]C([S-])=NCCN=C([S-])[S-].[Zn+2]` was 3.14 µM (active) and 80.5 nM (active) and 274 nM (active). Take `CC(C)(c1ccc(O)cc1)c1ccc(O)cc1`: the outcome was inactive. For the molecule `Oc1ccc2c(c1)CCC2`, the AC50 was 1.62 µM (active). With `CCCC(CCC)C(=O)O`, the result was inactive.

With `CC(C)=CCCC(C)O` (stereo not given), the result was inactive. Turning to `CC/C(=C(/CC)c1ccc(O)cc1)c1ccc(O)cc1`, the outcome was inactive.

The values above are taken from PubChem BioAssay (EPA / NIEHS).
